# Results reported in ChEMBL document CHEMBL3988442, “University of Dundee, Small-Polar-MMV Screening Library” (2021).
# Target: AMP-activated protein kinase, AMPK (Homo sapiens) (UniProt P54646+O43741+P54619+Q9UGJ0+Q9Y478+Q13131+Q9UGI9)
# Assay: AMP-dependent Kinase enzyme assay. An in vitro enzyme assay that detects ADP turnover that is directly proportional to AMPK activity. This uses naive AMPK that is activated during the assay with MK-8722
# Type: functional
# Design: scale not given: direction of the effect not stated beside the values
# Conditions: 30 µM
row,Structure (SMILES),Percent Effect [%]
1,O=C(Nc1cccc(N2CCCC2)c1)N[C@H](CCO)c1ccccc1,-57.9
2,CC1(C)Cc2nc(C(C)(C)C)ncc2C(NC(=O)Cc2nnn[nH]2)C1 (stereo not given),-20.8
3,CS(=O)(=O)c1ccc(NC(=O)NCCC2=CCCCC2)cc1,-2.69
4,CCc1nc(CCNc2ncccc2C#N)sc1C,-3.24
5,Cc1ccc2[nH]c(CNC(=O)C3CC4(CCNCC4)CN3C)nc2c1C (stereo not given),-16.1
6,CCN(CCNS(=O)(=O)C1CCOCC1)C(=O)OC(C)(C)C,1.64
7,Cc1ccc(CNCc2nccn2C)c(OCC2CC2)c1,3.02
8,Cc1noc(C)c1-c1cccc(C2CCN(S(=O)(=O)N(C)C)CC2)n1,5.6
9,COc1ccc(OCCNC(=O)CN(C)Cc2nnc(C)n2C)cc1,7.86
10,CCN(CC)C(CNC(=O)c1ccnc(N(C)C)c1)c1ccsc1 (stereo not given),-4.85
11,CC(=O)N1CC(C(=O)NC(C)c2cnn(C)c2C)C1 (stereo not given),8.59
12,CC(C)c1nc(CN(C)C(=O)C(O)c2ccc(Cl)cc2)cs1 (stereo not given),-2.36
13,Cc1ccccc1-n1ccnc1S(=O)(=O)Cc1nsc(N(C)C)n1,-1.55
14,Cc1cc(N2CCC(n3cc(CN4CCC[C@@H]4CO)nn3)CC2)ccn1,-0.25
15,CCS(=O)(=O)NCC(=O)N(C1CC1)C1Cc2ccccc2C1,-4.92
16,O=C(Cc1nc(-c2ccncc2)n[nH]1)N1CCOCC1,7.55
17,CCN(CCNC(=O)Nc1nnc(C)s1)C(=O)OC(C)(C)C,-0.666
18,Cn1ncc2c(N[C@@H]3C[C@@H]4CC[C@H]3C4)nc(-c3ccncc3)nc21,12.7
19,COCCOc1ncccc1NCc1nc2ccccc2n1C,7.32
20,Cc1cc(C(=O)N2CCNC(=O)CC2)c(C)n1CC(F)(F)F,-2.89

row,Structure (SMILES),Percent Effect [%]
1,CC(C)n1cc(CN(C)C[C@@H]2CCCN3CCCC[C@H]23)cn1,3.96
2,CC(C)Cn1ncc(C(=O)O)c1C1CC1,5.05
3,CCN(Cc1cnn(CC)c1)Cc1c(Cl)cncc1Cl,6.24
4,O=C(c1nc(N2CCCC2)ncc1Cl)N1CCN(Cc2ccsc2)CC1,7.12
5,CC1CN(CC(=O)NCc2ccc(F)cc2)CCN1c1nccs1 (stereo not given),10.2
6,Cc1noc(CN(C)c2nc(-c3ccco3)nc3c2CCN(C)CC3)n1,3.37
7,COc1ccccc1CCNC(=O)N(C)C(C)CS(C)(=O)=O (stereo not given),-5.38
8,CN(C)c1ccc(C(=O)Nc2cnn(Cc3ccccn3)c2)cc1,-1.9
9,Cc1n[nH]c(C)c1CCc1ccc(S(C)(=O)=O)cc1,0.986
10,O=C(CCn1cncn1)NCCOc1cccc(Cl)c1,-7.83
11,Cc1ccc(-c2noc(C3CCN3C(=O)c3cc[nH]n3)n2)s1 (stereo not given),16
12,CC(C)c1noc(C(C)N2CCN(Cc3noc(C4CC4)n3)CC2)n1 (stereo not given),-0.511
13,Cc1nc(CNCC2CNc3ccnn3C2)cs1 (stereo not given),-8.22
14,NC(=O)CN1CCc2c(Br)ccc(F)c2C1,1.51
15,CC(c1nnc(-c2ccccc2)o1)N1CCC(Nc2ccccc2)CC1 (stereo not given),4.64
16,Cn1ccc(C(=O)N2CCC(Cc3ccc4ncccc4c3)CC2)n1,15.1
17,CCc1ncc2c(n1)CN(Cc1nc(-c3ccco3)oc1C)CC2,-22.8
18,Cc1ccc(N2CCC(c3cc(Cc4ccccc4)n[nH]3)CC2)nn1,10.9
19,O=C(Nc1cccc(F)c1)NC1CCN(Cc2ccncc2)CC1,1.71
20,NC(=O)NC1CCN(Cc2ccccc2OCC(F)(F)F)CC1,-5.97
